Screens as filed in PubChem.
Only some compounds are listed: those with a hit (about 6.5% of all), similar ones and a draw of the others.
VACV Venus inh: qHTS for Stage-Specific Inhibitors of Vaccinia Orthopoxvirus: Venus Reporter Primary qHTS. Vaccinia virus Venus reporter expression, fluorescence. AID 720580, 2013. Potency, µM (series often up to 36.5 µM), for inactives: at the top dose activity change, negative = inhibition, actives largely listed as inhibitors. hit rate 0.46% among 330,000; calls by dose curve; tested in A549 cells; note: potency is the fitted concentration of half-maximal effect; nearly all actives have a fitted effect of over 30% in size
Lassa entry inh: qHTS for Inhibitors of binding or entry into cells for Lassa Virus; AID 540256, 2011; Potency, µM (series often up to 37.9 µM), for the others: top-dose activity change, negative = inhibition, most hits filed as inhibitors; hit rate 1.2% among 300,000; Lassa virus pseudotype entry inhibition, cell reporter; calls by dose curve; tested in HEK293 cells; note: potency is the fitted concentration of half-maximal effect; nearly all actives have a fitted effect of over 50% in size
VACV mCherry inh: qHTS for Stage-Specific Inhibitors of Vaccinia Orthopoxvirus: mCherry Reporter Primary qHTS. Vaccinia virus mCherry reporter infection, fluorescence. Potency, µM (series often up to 36.5 µM), for the others: at the top dose activity change, negative = inhibition, hits mostly inhibitors. hit rate 0.63% among 310,000; calls by dose curve; tested in A549 cells; note: potency is the fitted concentration of half-maximal effect; nearly all actives have a fitted effect of over 35% in size
HCMV antiviral: qHTS Assay for inhibitors of the human cytomegalovirus (HCMV); HFF cells, HCMV-luciferase reporter, 72 h; hits give low values; activity change, negative = inhibition, % at 57.5 µM; hit rate 4.5% among 410,000; AID 1259415, 2018; in the data active = activity change below about -60%; inconclusive = no clear call, values can overlap the other calls; inactive = above about -39%
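Luciferase read-out from HCMV-luciferase-infected HFFs (MOI 1 PFU/cell) 72 h post infection at 37C; compounds added after 16 h cell attachment; activity normalized between buffer-only basal and Salinomycin (10uM) inhibitor controls.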
MARV entry inh: qHTS for inhibitors of binding or entry into cells for Marburg Virus. Marburg virus pseudotyped entry inhibition, cell reporter. Potency, µM (top dose mostly 37.8 µM), inactives show at the highest dose activity change, negative = inhibition, actives largely listed as inhibitors. AID 540276, 2011. hit rate 1.8% among 300,000; calls by dose curve; tested in HEK293 cells; note: potency is the fitted concentration of half-maximal effect
FMDV inh: High Throughput Screening for Foot and Mouth Disease Virus Antivirals. FMDV antiviral cell-based qHTS. AID 1159524, 2015. hit rate 1.2% among 410,000. Potency, µM (titrated, usually from 57.9 µM), for inactives: at the top dose activity change, negative = inhibition, usual class: inhibitors; calls by dose curve; tested in HEK293T cells; note: read-out not given here; potency is the fitted concentration of half-maximal effect; nearly all actives have a fitted effect of over 45% in size
* = called active by the depositor; i = inactive; ? = inconclusive; nt = not tested or not shown; + = active, no number; ! = a repeat was not active; [ ] = another dose, or the depositor's remark. % is set by controls: 0 for no effect and ±100 for the full control effect.

SMILES | VACV Venus inh | Lassa entry inh | VACV mCherry inh | HCMV antiviral | MARV entry inh | FMDV inh
O=C(c1noc2c1CCCC2)N1CCc2c([nH]c3ccccc23)C1c1ccccn1 (configuration not stated) | -8% | -19% | -12% | -62* | ? | 6%
CCOC(=O)N1CCC(N2Cc3cccc(C(=O)Nc4ccc(F)cc4)c3C2=O)CC1 | nt | -2% | nt | -102* | -2% | -15%
Cc1cc[n+](CCC2CCCCC2)cc1 | ? | nt | -17% | nt | nt | nt
O=C(Nc1ccc2nc(-c3ccc4nc[nH]c4c3)[nH]c2c1)c1cccs1 | nt | 0% | nt | -21 | 31% | 4%
Cc1ccccc1N=C1NN=C(c2ccccc2F)CS1 | nt | ? | nt | 52 | 15µM* | -3%
Cc1cc(-c2ccc(C)c(S(=O)(=O)NCCc3ccc(S(N)(=O)=O)cc3)c2)on1 | -17% | -6%[46.1 µM] | i | -64*! | nt | 34%
Cc1cc(N2CCCCC2)nc(N2CCCCC2)n1 | -26% | nt | -20% | -61* | nt | -18%
CCCSc1cc(NCCOC(C)=O)c([N+](=O)[O-])c2nonc12 | -4% | 3% | i | -28 | ? | 0%
COc1cc(/C=C/C(=O)NC(=O)c2ccccc2O)ccc1OC(C)=O | ? | nt | 5.6µM* | 16 | nt | 35%
CN(C)CC/C=C1\c2ccc(F)cc2Sc2cc(F)c(Cl)cc21 | nt | nt | nt | -108* | nt | ?
O=C(c1ccc2c(c1)N(Cc1ccc(F)cc1Cl)C(=O)c1ccccc1S2)N1CCC2(CC1)OCCO2 | -3% | ? | -3% | -68* | nt | -4%
Cc1cc(N)n2ncc(-c3ccccc3)c2n1 | -21% | -19% | -10% | 102 | ? | 46%
CCOc1ccc2c(c1)C(C)=CC(C)(C)N2S(=O)(=O)c1ccc(NC(C)=O)cc1 | nt | nt | nt | ? | nt | 10%
CCOc1ccc(CNC(=O)c2ccc(Sc3ccc(C)cc3)c(N)c2)cc1OC | -29% | ? | -27% | -62* | nt | ?
COc1ccc(NC(=O)CSc2nc(N)c(C(=O)Nc3ccc(N(C)C)cc3)s2)cc1 | ? | -19% | nt | nt | ? | 8%
Cc1csc(CN(C)C(=O)CC2C(=O)NCCN2Cc2ccc(Cl)c(F)c2)n1 (configuration not stated) | nt | nt | nt | + | nt | -2%
Cc1nc(-c2ccc(Cl)cc2)sc1CCNC(=O)C(=O)Nc1ccc2c(c1)OCO2 | ? | -1%[46.1 µM] | ? | 33 | nt | 3%
c1ccc(NC2C(c3ccccc3)=Nc3ccccc3-n3nnnc32)cc1 (configuration not stated) | nt | nt | nt | 3 | nt | nt
CCOc1cc(/C=N/NC(=O)CNc2cccc(C)c2)ccc1OC(=O)c1ccccc1 | -8% | 16µM* | nt | 0 | 7% | -19%
Cc1cccc2sc(N(CCCN(C)C)C(=O)c3ccc(S(=O)(=O)N4CCc5ccccc5C4)cc3)nc12 | -19% | ? | ? | -100* | ? | -17%
CC(C)(C)c1ccc(-n2ncc3c2CCCC3NC(=O)CCN2CCCCC2=O)cc1 (configuration not stated) | -25% | -49% | -28% | -64* | -19% | ?
CCOC(=O)N1CCc2c(sc3c2c(=O)n(-c2ccc(CC)cc2)c(=O)n3Cc2ccc(F)cc2Cl)C1 | -5% | ? | -19% | -14 | 8%[46.1 µM] | -8%
COc1ccc(-c2cnc3c(NC=O)cc(-c4ccccc4)cn23)cc1OC | ? | nt | 1.3µM* | 66 | nt | ?
O=S1(=O)c2ccccc2N(Cc2cccc(F)c2)c2ccccc21 | -13% | 1%[46.1 µM] | -16% | -20 | nt | -24%
CCN(CC)c1ccc(C(=O)OCc2cc(=O)oc3cc(O)ccc23)cc1 | -15% | 15µM* | ? | -104* | ? | ?
SMILES | VACV Venus inh | Lassa entry inh | VACV mCherry inh | HCMV antiviral | MARV entry inh | FMDV inh
Cc1nc2ccccn2c1C(=O)CSc1ccc(Cl)cc1Cl | nt | 0% | nt | -35 | 3% | -13%
CCn1nnnc1NC(=O)c1cc(Cl)c(OC)c(Cl)c1 | -19% | -3%[46.1 µM] | i | -63* | -5%[46.1 µM] | -14%
O=[N+]([O-])c1cc2c(cc1/C=N/n1c(-c3ccccn3)n[nH]c1=S)OCO2 | 2% | 1% | -13% | 5 | 13% | -5%
COc1ccccc1C(=O)Nc1cccc(N2CCC(NCc3cnn(-c4ccccc4)n3)CC2)c1 | -30% | nt | -7% | nt | nt | -19%
COc1ccc(CNC(=O)COC(=O)c2n[nH]c3ccccc23)cc1OC | nt | ? | nt | 35 | ? | 11µM*
CCOc1ccc(OCC)c(NC(=O)Cn2ncc3c4ccccc4n(Cc4ccccc4)c3c2=O)c1 | -5% | -2%[46.1 µM] | -8% | -12 | -26%[46.1 µM] | -4%
COc1ccc(CNC(=O)c2ccc(-c3nc(CSc4ccc(C)cc4)c(C)o3)cc2)c(OC)c1 | -11% | 9%[46.1 µM] | -21% | 12 | nt | -25%
CCc1ccc(-c2nc(CN3CCCC(C(=O)NCc4ccc(C)cc4)C3)c(C)o2)cc1 (configuration not stated) | -21% | ? | ? | 12 | -2%[46.1 µM] | ?
N#Cc1ccc(C(=O)Nc2ccc(Cl)c(-c3nc4cc(Cl)ccc4o3)c2)c(F)c1 | 1% | -11%[46.1 µM] | -12% | -12 | -3%[46.1 µM] | -10%
COC(=O)c1sc2c(c1C)c(=O)n(-c1ccccc1)c(=O)n2CC(=O)Nc1cccc(C)c1 | -4% | 1%[46.1 µM] | -3% | -18 | nt | -14%
C/C(=N\NC(=O)c1cc(-c2cccc([N+](=O)[O-])c2)n[nH]1)c1ccccc1O | ? | ? | 10µM* | 39 | ? | -19%
Cc1nc(NCCCn2ccnc2)c2ccccc2n1 | -10% | 17% | -14% | -8 | -24% | -8%
CC1=Nc2cc(C(=O)NCCCOC(C)C)ccc2Sc2ccc(C)cc21 | ? | ? | ? | -76* | ? | 15%
CN1CCC(N(C)S(=O)(=O)c2ccc(C(C)(C)C)cc2)CC1 | nt | nt | nt | -91* | nt | -16%
Cc1cccc(N2CCN(C(=O)Cn3c(=O)c4cccn4c4ccc(F)cc43)CC2C)c1 (configuration not stated) | -7% | -13%[46.1 µM] | -14% | 2 | nt | ?
O=C(Nc1cccc2cccnc12)c1csc([C@@H]2O[C@H](CO)[C@H](O)[C@H](O)[C@H]2O)n1 | 5% | nt | 14% | -99* | nt | -12%
CCCN(CCC)CCCNC(=O)c1cn(CC)c2ccc(S(=O)(=O)N(C)C3CCCCC3)cc2c1=O | -16% | -2%[46.1 µM] | -19% | -82*! | 6%[46.1 µM] | 8%
Cc1cc2nc(-c3ccc(OCc4ccc(F)cc4)cc3)cc(C(F)(F)F)n2n1 | -8% | 5%[46.1 µM] | 0% | 12 | -8%[46.1 µM] | -9%
COc1ccc(NC(=O)CNC(=O)c2ccco2)cc1 | -9% | ? | -3% | 79 | 24% | 51%
